Compound activity: PubChem BioAssay, National Center for Advancing Translational Sciences (NCATS)
PI5P4Ka inh: PI5P4K alpha (human) kinase inhibition; P48426; PI5P4Kalpha enzyme, ADP-Glo luminescence, 60 min; hits give low values; max response, %; 330,000 compounds, 1.2% hits; AID 652105; active = max response of -50% or lower; inconclusive = between -30% and -50%; inactive = -30% or higher; also: value at the top dose of about 77 µM; % is scaled to controls: 0 for no effect and ±100 for the full control effect
Target sequence (P48426 whole entry, looked up): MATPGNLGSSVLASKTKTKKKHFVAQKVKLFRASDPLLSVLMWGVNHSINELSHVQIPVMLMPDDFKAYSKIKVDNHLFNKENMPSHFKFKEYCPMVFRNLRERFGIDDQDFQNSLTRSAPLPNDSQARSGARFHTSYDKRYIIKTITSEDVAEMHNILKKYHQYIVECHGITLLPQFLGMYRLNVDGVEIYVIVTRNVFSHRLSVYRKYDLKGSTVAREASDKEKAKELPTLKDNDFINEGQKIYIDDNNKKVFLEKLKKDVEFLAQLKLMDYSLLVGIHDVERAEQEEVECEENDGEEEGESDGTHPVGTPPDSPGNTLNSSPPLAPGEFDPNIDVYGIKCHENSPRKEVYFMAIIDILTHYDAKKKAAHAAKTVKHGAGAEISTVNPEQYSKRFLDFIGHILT
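Luminescence from ADP-Glo served as readout of PI5P4Kalpha activity in a qHTS format. Reaction: enzyme, substrate, compound, ATP at 5 microM final, 60 min at RT.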
PI4K2A block: PI4K2A (human) kinase inhibition; Q9BTU6; purified PI4K2A, ADP-Glo luminescence, 1 h; hits give low values; activity change, negative = inhibition, % at 76.9 µM; 420,000 compounds, 0.13% hits; AID 1346378; in the data active = activity change below about -50%; inconclusive = mostly about -30% to -49%;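 also: -100% = wells without enzyme as full effect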
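Compounds are screened against recombinant PI4K2A using PI as substrate and ATP, the latter dispensed at 300 microM. Reactions run one hour at ambient temperature before ADP-Glo detection; full inhibition defined by wells lacking enzyme.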
D3 antag: D3 dopamine receptor (human) antagonism | D3R cells, DiscoveRx beta-arrestin luminescence, antagonist mode; hits give low values | max response, negative = inhibition, % | 360,000 compounds, 2.5% hits | AID 652054; in the data active = max response below about -50%; inconclusive = no clear call, values can overlap the other calls; also: % is scaled to controls: 0 for no effect and ±100 for the full control effect
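Cells expressing the human receptor were seeded at 1500 cells/well, incubated overnight at 37 degrees C in 5% CO2, then exposed to library compounds with dopamine controls for 90 minutes at 37 degrees C before luminescent detection.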
D3 ag: D3 dopamine receptor (human) agonism | P35462 | D3R DiscoveRx beta-arrestin cells, luminescence, 90 min | max activation, % | 410,000 compounds, 0.58% hits; in the data active = max activation above about 30%; also: 0% is about no effect
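Cells at 1500/well, incubated overnight, then treated with pinned compounds (dopamine as control) for 90 min at 37 degrees C. DiscoveRx reagent added for 30 - 60 minutes at room temperature; luminescence read.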
LDHA inh: blocks human lactate dehydrogenase A; P00338; purified LDHA, NADH/diaphorase-resazurin fluorescence; hits give low values; activity change, % (values are at about 110 or 230 µM); 480,000 compounds, 0.15% hits; in the data active = activity change below about -30%; inconclusive = mostly about -25% to -30%;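 also: plate controls were DMSO wells for no effect and wells without enzyme for full effect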
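LDH5 2 nM; NADH 0.06 mM, pyruvate 0.2 mM; 200 mM Tris pH 7.4, EDTA, Tween-20; 5 min RT. Detection: diaphorase 0.133 mg/mL + resazurin 37 µM, fluorescence ex540/em590 at 0 and 20 min; normalized to enzyme-free and DMSO wells.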
* marks the source's active call; other numbers are inactive results; ! = not confirmed by another sample. Only some compounds are listed: those with a hit (about 3.3% of all), similar ones and a draw of the others.

`CCOc1ccc(NC(=O)NCc2nc(-c3ccc(C)cc3)oc2C)cc1` gave LDHA inh -1.
For Cc1ccn2c(-c3n[nH]c(=S)n3Cc3ccccc3)c(C)nc2c1 the results were PI5P4Ka inh -29, PI4K2A block 5, D3 antag -25, D3 ag -12 and LDHA inh -7.
Screening COC/C=C/C1=CC(=O)C[C@H](c2ccc3c(c2)OCO3)C1 returned PI5P4Ka inh -6, PI4K2A block 3, D3 antag 5, D3 ag 2 and LDHA inh 1.
For CCOC(=O)C1CCCN(C(=O)CSC(C)(C)C)C1 (stereo not given) the results were LDHA inh 11.
`CCCC(=O)c1c[nH]c(C(=O)NCc2cccnc2)c1` gave PI5P4Ka inh 3, PI4K2A block 0, D3 antag -88*, D3 ag -12 and LDHA inh -7.
For CC(C)CC1C(C#N)=C(N)SC(N)=C1C#N the results were PI4K2A block 4, D3 antag 19, D3 ag -1 and LDHA inh 19.
COc1cc2nc(N3CCCN(C)CC3)nc(Nc3ccncc3)c2cc1OC was read as LDHA inh 2.
Cc1ccc2nc(-c3ccccn3)c(Nc3ccccc3C)n2c1 was read as PI5P4Ka inh 2, PI4K2A block 0, D3 antag -59*, D3 ag -25 and LDHA inh 2.
`CCCCS(=O)(=O)NC(C)C(=O)O` (stereo not given) gave LDHA inh -2.
`Clc1ccc2nc(-c3ccccc3)c(Cc3ccsc3)n2c1` gave PI5P4Ka inh -22, PI4K2A block -4, D3 antag 38, D3 ag 4 and LDHA inh -6.
Screening Cc1ccn2c(CNCCCn3cccn3)c(C(=O)N3CCCCCC3)nc2c1 returned PI5P4Ka inh -7, PI4K2A block -1, D3 antag -58*, D3 ag -15 and LDHA inh -2.
`CCOC(=O)c1ccc(N=c2ssnc2Cl)cc1` gave PI5P4Ka inh -79*, PI4K2A block 7, D3 antag -14, D3 ag 2 and LDHA inh -6.
S=c1[nH]nc2ccc3ccccc3n12 was read as PI5P4Ka inh -61*, PI4K2A block -5, D3 antag -9, D3 ag 2 and LDHA inh -8.
Screening CC(=O)c1ccc(S(=O)(=O)NCC(=O)N2CCN(C/C=C/c3ccccc3)CC2)cc1 returned PI5P4Ka inh -1, PI4K2A block -7, D3 antag -11, D3 ag 43* and LDHA inh -3.
For CC(C)NC(=O)C(C)n1cnc2c1c(=O)n(C)c(=O)n2C (stereo not given) the results were LDHA inh 1.
Screening COc1ccc(C(CNC(=O)CNC(=O)c2ccccc2Cl)N2CCCC2)cc1 (stereo not given) returned PI5P4Ka inh 3, PI4K2A block -2, D3 antag 6, D3 ag -13 and LDHA inh -5.
For COc1ccc(NC(=S)Nc2ccccc2)cc1 the results were PI5P4Ka inh 0, PI4K2A block -2, D3 antag 4, D3 ag 6 and LDHA inh 0.
`O=C(CCc1c[nH]c2ccccc12)Nc1cccc(OC(F)F)c1` gave LDHA inh 1.
For Cc1cc(=O)oc2cc(OCC(O)CN3CCN(c4ccc(F)cc4)CC3)ccc12 (stereo not given) the results were PI4K2A block -3, D3 antag inconclusive, D3 ag 3 and LDHA inh 1.
For CN(C)CCNC(=O)Cn1ccc2cc(S(=O)(=O)N3CCCCCC3)ccc21 the results were PI5P4Ka inh -3, PI4K2A block 2, D3 antag -55*, D3 ag -16 and LDHA inh -3.
CCCCn1c(SCC(=O)Nc2ccc(OCC)cc2)nc2ccsc2c1=O was read as PI4K2A block -2, D3 ag -6 and LDHA inh 1.
`COc1ccc(Br)cc1C=NNS(=O)(=O)c1ccc(C)cc1` gave PI5P4Ka inh 11, PI4K2A block 2, D3 antag inconclusive, D3 ag -7 and LDHA inh 2.
`Cc1nc2ccc(NC(=O)c3cc([N+](=O)[O-])cc([N+](=O)[O-])c3Cl)cc2s1` gave PI5P4Ka inh -28, PI4K2A block -20, D3 antag -68*, D3 ag 11 and LDHA inh 7.
For N#Cc1c2ccc(O)cc2n2ccccc12 the results were PI5P4Ka inh 7, PI4K2A block 9, D3 antag 66, D3 ag 43* and LDHA inh 17.
`Cc1c(C)n(C)c2ccc(C(=O)NCCCN3CCN(c4ccccc4F)CC3)cc12` gave PI5P4Ka inh 3, PI4K2A block -4, D3 antag -82*, D3 ag -3 and LDHA inh 2.
`CCN1CCN(Cc2ccc(NC(=O)c3cc(NC(=O)C(=O)c4c[nH]c5ccccc45)cc(OC)c3)cc2C(F)(F)F)CC1` gave PI5P4Ka inh -63*!, PI4K2A block 3, D3 antag -54*, D3 ag -8 and LDHA inh -2.
For O=C(CCn1nnc2ccccc21)Nc1nnc(COc2ccccc2F)s1 the results were PI5P4Ka inh -6, PI4K2A block 15, D3 antag -21, D3 ag 0 and LDHA inh -11.
`Cc1c2c(nc3ccccc13)CCSC2` gave LDHA inh 1.
Screening C=CCn1cccc(/C=C/C(=O)c2ccc(C(C)(C)C)cc2)c1=S returned PI5P4Ka inh 0, PI4K2A block -2, D3 antag -60*, D3 ag -6 and LDHA inh -5.
For [O-]c1c[n+](-c2ccc(-[n+]3cc([O-])on3)cc2)no1 the results were PI5P4Ka inh -56*, PI4K2A block -8, D3 antag 12, D3 ag 1 and LDHA inh 14.
CNCCCC12CCC(c3ccccc31)c1ccccc12 was read as PI5P4Ka inh -7, PI4K2A block 3, D3 antag -77*! and LDHA inh -3.
